Laboratory results: paper PMC7862700, “An all-to-all approach to the identification of sequence-specific readers for epigenetic DNA modifications on cytosine”

Assays:
Test in all cases: DAPPL (digital affinity profiling via proximity ligation, sequencing); 10 mM Tris-HCl pH 7.5, 50 mM NaCl, 1 mM DTT, 4% glycerol, room temperature, 30 min; GST-TFs on glutathione beads, 16-mer random dsDNA library, 0.1% formaldehyde crosslink after washing; high values mean tight binding
[1] = target: T1, FLI1 (Homo sapiens, UniProt Q01543 1-452); conditions: protein: recombinant; tags: N-terminal GST; dsDNA, one strand shown
T1 sequence: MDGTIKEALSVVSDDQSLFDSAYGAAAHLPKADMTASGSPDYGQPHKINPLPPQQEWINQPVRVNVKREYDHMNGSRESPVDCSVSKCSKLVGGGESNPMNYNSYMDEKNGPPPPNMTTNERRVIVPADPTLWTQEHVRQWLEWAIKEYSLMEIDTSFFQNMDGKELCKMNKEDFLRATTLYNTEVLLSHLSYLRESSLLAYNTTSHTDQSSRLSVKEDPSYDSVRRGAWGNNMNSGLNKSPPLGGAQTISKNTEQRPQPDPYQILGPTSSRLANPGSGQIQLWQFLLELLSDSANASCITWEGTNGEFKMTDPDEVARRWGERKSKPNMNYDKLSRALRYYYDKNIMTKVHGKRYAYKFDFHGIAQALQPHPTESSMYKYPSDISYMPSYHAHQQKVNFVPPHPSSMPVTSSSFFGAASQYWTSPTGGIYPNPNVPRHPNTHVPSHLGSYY
Summary of the method: (§1)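 Pools of DNA-barcoded human transcription factors, expressed in yeast as GST fusions on glutathione beads and combined with a tag-only sample, were incubated with 200 nmole of a 16-mer random double-stranded DNA library. Incubation took 30 min at room temperature in Tris/NaCl/DTT/glycerol buffer and was followed by washing, 0.1% formaldehyde crosslinking, proximity ligation (BsaI/T4 ligase, 1 h, 37 °C), PCR amplification and sequencing on an Illumina NextSeq500. Binding signal is the ratio of a hexamer's read frequency for a factor to its frequency for the tag-only sample.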

[2] = target: T2, ELK1 (Homo sapiens, UniProt P19419 1-428); conditions: protein: recombinant; tags: N-terminal GST; dsDNA, one strand shown
T2 sequence: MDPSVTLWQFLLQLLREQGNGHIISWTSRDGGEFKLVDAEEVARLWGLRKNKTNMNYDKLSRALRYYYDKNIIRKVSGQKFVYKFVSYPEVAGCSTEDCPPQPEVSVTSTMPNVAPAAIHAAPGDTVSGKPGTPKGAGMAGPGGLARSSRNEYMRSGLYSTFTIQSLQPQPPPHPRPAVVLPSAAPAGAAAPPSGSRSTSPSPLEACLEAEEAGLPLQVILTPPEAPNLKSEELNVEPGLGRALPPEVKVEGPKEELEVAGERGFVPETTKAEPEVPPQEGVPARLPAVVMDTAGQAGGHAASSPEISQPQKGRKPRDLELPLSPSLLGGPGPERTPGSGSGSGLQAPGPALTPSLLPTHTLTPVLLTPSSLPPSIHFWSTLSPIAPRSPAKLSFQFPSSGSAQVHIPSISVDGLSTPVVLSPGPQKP
Summary of the method: as §1

[3] = target: T3, GABPA (Homo sapiens, UniProt Q06546 1-454); conditions: protein: recombinant; tags: N-terminal GST; dsDNA, one strand shown
T3 sequence: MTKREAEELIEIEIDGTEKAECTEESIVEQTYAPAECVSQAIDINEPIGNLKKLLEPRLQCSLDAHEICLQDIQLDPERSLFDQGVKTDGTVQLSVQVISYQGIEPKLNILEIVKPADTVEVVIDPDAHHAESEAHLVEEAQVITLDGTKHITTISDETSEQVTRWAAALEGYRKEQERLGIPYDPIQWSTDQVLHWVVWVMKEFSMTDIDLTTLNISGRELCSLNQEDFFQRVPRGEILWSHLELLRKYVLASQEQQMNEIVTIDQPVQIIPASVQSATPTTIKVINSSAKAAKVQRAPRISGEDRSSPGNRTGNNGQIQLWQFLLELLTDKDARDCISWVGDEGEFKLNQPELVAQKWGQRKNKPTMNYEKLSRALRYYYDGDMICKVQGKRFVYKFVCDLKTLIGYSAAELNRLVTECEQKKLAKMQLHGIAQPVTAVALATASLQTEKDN
Summary of the method: as §1

[4] = target: T4, ERG (Homo sapiens, UniProt P11308 1-479); conditions: protein: recombinant; tags: N-terminal GST; dsDNA, one strand shown
T4 sequence: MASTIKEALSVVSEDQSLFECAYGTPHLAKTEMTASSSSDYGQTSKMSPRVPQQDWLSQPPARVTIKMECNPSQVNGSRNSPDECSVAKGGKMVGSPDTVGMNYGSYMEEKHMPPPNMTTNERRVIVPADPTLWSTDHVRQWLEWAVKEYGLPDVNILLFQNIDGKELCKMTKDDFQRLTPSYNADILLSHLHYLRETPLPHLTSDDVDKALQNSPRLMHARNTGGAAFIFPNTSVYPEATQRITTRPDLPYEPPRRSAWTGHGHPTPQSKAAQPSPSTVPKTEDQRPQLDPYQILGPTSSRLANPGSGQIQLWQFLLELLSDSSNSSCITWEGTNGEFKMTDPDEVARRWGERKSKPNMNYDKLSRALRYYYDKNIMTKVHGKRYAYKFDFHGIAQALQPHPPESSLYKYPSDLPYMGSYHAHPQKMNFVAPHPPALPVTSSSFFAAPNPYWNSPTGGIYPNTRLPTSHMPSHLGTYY
Summary of the method: as §1

[5] = target: ELF1 (Homo sapiens, UniProt P32519 1-619); conditions: protein: recombinant; tags: N-terminal GST; dsDNA, one strand shown
ELF1, sequence (P32519 whole entry): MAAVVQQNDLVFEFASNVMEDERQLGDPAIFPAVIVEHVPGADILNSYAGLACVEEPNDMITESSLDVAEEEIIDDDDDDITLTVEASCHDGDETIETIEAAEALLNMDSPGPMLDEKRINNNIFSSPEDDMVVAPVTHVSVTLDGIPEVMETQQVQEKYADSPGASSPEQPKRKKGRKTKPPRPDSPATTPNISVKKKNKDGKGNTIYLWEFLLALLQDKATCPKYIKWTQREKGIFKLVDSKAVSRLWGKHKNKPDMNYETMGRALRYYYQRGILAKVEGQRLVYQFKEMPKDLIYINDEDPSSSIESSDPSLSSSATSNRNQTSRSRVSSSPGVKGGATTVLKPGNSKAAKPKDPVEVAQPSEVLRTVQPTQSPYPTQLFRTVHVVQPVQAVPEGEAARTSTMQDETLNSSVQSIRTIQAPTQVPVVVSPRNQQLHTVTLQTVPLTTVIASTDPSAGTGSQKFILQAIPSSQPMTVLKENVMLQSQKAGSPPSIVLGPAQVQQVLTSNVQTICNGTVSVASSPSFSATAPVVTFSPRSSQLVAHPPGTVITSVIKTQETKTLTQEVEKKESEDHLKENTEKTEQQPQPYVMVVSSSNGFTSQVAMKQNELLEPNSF
Summary of the method: as §1

[6] = target: T5, EHF (Homo sapiens, UniProt Q9NZC4 1-300); conditions: protein: recombinant; tags: N-terminal GST; dsDNA, one strand shown
T5 sequence: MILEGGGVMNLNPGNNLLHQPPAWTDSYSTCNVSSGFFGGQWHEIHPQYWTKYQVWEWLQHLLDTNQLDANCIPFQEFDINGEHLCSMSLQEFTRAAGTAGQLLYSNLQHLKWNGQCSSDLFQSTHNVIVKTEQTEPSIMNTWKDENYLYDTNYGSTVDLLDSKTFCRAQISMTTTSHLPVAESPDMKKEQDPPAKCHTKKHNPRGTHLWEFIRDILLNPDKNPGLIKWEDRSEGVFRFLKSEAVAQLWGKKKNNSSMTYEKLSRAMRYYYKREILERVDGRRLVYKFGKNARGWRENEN
Summary of the method: as §1

[7] = target: SPI1 (Homo sapiens, UniProt P17947 1-270); conditions: protein: recombinant; tags: N-terminal GST; dsDNA, one strand shown
Summary of the method: as §1

[8] = target: SPIB (Homo sapiens, UniProt Q01892 1-262); conditions: protein: recombinant; tags: N-terminal GST; dsDNA, one strand shown
SPIB, sequence (Q01892 whole entry): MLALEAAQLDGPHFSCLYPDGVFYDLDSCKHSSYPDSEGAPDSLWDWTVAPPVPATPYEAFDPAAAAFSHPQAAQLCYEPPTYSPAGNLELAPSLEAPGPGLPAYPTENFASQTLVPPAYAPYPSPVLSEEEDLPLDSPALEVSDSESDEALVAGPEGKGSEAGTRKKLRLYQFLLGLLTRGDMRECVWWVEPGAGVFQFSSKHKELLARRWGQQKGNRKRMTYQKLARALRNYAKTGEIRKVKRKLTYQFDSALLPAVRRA
Summary of the method: as §1

[9] = target: T6, ELK3 (Homo sapiens, UniProt P41970 1-407); conditions: protein: recombinant; tags: N-terminal GST; dsDNA, one strand shown
T6 sequence: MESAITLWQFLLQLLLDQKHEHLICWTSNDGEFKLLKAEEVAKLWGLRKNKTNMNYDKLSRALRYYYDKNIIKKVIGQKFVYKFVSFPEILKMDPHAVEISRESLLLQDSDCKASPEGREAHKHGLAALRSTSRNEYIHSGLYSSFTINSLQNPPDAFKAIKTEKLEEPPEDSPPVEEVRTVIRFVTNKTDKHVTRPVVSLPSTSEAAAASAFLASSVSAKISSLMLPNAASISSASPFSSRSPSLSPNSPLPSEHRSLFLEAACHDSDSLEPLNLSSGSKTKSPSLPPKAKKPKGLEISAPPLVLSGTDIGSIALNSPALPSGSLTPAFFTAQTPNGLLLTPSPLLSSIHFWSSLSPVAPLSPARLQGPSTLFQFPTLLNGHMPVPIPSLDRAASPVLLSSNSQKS
Summary of the method: as §1

[10] = target: ETV5 (Homo sapiens, UniProt P41161 1-510); conditions: protein: recombinant; tags: N-terminal GST; dsDNA, one strand shown
ETV5, sequence (P41161 whole entry): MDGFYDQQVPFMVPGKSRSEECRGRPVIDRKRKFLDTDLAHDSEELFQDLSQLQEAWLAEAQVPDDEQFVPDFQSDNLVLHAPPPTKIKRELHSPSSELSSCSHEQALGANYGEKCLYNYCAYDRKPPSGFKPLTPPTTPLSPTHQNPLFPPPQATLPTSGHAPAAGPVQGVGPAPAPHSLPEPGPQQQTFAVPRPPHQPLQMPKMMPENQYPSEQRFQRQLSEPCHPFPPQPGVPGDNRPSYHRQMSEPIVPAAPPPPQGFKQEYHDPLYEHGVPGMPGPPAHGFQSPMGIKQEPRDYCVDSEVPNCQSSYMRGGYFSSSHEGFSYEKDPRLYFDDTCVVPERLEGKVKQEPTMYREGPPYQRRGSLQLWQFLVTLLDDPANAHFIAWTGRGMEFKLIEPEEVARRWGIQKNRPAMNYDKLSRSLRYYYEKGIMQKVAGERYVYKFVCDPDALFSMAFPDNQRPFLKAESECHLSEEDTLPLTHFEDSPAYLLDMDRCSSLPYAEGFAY
Summary of the method: as §1

[11] = target: HSF1 (Homo sapiens, UniProt Q00613 1-529); conditions: protein: recombinant; tags: N-terminal GST; chain copies: 3; dsDNA, one strand shown
HSF1, sequence (Q00613 whole entry): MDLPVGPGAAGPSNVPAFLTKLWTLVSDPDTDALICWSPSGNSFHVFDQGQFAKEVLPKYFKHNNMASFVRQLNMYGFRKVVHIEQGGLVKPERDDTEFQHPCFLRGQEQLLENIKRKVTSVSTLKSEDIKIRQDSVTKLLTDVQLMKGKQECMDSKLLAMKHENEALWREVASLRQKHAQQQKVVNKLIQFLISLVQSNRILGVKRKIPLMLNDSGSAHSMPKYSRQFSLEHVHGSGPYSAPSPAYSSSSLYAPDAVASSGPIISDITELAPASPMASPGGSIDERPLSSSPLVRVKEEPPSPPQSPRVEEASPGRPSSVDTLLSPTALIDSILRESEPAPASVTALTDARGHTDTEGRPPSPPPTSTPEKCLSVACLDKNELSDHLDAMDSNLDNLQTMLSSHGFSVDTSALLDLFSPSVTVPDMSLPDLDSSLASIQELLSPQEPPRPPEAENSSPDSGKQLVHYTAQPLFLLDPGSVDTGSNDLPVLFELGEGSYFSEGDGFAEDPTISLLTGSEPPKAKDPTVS
Summary of the method: as §1

[12] = target: T7, SPIC (Homo sapiens, UniProt Q8N5J4 1-248); conditions: protein: recombinant; tags: N-terminal GST; dsDNA, one strand shown
T7 sequence: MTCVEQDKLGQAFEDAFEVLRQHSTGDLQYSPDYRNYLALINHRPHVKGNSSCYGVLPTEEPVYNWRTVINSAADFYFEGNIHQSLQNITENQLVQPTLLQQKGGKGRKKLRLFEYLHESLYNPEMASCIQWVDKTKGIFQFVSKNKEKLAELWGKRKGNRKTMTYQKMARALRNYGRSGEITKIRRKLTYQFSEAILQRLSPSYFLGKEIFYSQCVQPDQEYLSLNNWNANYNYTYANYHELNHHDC
Summary of the method: as §1

[13] = target: ELF4 (Homo sapiens, UniProt Q99607 1-663); conditions: protein: recombinant; tags: N-terminal GST; dsDNA, one strand shown
ELF4, sequence (Q99607 whole entry): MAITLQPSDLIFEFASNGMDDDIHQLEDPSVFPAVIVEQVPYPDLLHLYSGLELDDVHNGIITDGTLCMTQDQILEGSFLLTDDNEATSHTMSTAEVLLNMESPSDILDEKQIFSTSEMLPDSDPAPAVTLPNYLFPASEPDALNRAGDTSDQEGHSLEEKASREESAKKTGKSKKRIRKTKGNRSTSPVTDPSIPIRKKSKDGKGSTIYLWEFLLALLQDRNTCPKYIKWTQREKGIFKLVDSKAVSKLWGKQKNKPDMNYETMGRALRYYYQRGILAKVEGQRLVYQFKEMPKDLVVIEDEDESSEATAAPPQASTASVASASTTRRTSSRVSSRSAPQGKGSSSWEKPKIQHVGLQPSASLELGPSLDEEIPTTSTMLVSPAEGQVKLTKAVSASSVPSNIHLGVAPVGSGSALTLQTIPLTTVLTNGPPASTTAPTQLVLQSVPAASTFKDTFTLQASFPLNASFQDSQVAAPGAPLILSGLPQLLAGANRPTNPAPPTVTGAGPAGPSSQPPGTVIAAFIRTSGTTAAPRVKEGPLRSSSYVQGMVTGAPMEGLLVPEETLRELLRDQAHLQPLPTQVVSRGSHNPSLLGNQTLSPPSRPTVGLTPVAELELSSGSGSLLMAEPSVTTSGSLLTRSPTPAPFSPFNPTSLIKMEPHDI
Summary of the method: as §1

[14] = target: T8, ELK4 (Homo sapiens, UniProt P28324-2 1-405); conditions: protein: recombinant; tags: N-terminal GST; dsDNA, one strand shown
T8 sequence: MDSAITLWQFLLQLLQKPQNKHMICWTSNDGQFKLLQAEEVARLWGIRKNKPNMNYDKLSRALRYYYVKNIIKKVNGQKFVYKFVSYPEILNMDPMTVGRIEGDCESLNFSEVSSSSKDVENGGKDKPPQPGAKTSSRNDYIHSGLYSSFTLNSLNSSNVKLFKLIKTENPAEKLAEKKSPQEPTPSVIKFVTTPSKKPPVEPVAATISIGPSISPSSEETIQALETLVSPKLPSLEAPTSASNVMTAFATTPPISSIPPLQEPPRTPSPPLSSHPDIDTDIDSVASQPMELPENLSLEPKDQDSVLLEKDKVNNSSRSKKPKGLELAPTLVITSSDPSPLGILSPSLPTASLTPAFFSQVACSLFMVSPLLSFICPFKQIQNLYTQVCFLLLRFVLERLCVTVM
Summary of the method: as §1

[15] = target: T9, ETV2 (Homo sapiens, UniProt O00321 1-342); conditions: protein: recombinant; tags: N-terminal GST; dsDNA, one strand shown
T9 sequence: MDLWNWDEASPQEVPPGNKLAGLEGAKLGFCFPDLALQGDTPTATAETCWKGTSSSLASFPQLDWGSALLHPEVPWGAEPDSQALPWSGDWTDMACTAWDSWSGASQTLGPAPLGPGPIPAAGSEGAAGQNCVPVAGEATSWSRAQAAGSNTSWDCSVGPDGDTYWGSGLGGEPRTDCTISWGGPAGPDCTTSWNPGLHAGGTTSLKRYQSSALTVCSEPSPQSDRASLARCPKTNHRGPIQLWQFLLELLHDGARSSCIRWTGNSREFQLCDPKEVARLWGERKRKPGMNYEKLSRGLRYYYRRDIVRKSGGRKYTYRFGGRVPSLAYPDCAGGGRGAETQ
Summary of the method: as §1

[16] = target: T10, ELF3 (Homo sapiens, UniProt P78545 1-371); conditions: protein: recombinant; tags: N-terminal GST; dsDNA, one strand shown
T10 sequence: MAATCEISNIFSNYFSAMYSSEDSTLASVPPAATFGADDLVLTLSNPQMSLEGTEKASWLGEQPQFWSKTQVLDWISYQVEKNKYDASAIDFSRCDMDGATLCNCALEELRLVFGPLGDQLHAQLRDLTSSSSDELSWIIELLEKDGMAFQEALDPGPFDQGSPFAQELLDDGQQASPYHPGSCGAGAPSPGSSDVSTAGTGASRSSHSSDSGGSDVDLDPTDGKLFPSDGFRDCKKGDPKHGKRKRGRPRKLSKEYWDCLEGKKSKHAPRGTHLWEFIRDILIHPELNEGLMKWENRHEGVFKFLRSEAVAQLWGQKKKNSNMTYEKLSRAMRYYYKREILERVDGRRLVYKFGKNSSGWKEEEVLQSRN
Summary of the method: as §1

[17] = target: CRX (Homo sapiens, UniProt O43186 1-299); conditions: protein: recombinant; tags: N-terminal GST; dsDNA, one strand shown
CRX, sequence (O43186 whole entry): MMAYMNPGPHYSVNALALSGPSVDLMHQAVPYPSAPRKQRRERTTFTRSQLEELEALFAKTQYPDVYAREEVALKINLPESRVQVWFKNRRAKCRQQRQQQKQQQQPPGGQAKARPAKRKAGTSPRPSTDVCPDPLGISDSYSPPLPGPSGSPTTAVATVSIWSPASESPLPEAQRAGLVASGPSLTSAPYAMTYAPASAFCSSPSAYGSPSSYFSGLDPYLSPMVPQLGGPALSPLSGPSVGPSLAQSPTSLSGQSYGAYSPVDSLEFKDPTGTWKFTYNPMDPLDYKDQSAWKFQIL
Summary of the method: as §1

[18] = target: ETV1 (Homo sapiens, UniProt P50549 1-477); conditions: protein: recombinant; tags: N-terminal GST; dsDNA, one strand shown
ETV1, sequence (P50549 whole entry): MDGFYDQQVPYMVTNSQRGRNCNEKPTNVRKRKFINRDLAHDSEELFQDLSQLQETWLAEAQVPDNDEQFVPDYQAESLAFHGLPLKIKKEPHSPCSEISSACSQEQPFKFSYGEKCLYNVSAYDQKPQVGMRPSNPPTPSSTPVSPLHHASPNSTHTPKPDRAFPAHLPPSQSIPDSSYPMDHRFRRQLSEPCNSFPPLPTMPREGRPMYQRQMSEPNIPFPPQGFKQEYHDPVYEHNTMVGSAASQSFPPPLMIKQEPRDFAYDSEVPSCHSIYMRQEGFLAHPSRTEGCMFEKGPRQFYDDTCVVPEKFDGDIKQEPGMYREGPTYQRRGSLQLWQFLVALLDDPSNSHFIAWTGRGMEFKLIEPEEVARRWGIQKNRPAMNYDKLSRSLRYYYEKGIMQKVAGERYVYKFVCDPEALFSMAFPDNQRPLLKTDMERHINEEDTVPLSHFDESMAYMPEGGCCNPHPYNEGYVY
Summary of the method: as §1

**Q.** For TAAGGT, which binding signal [1] is on record?
**A.** 1.12 fold enrichment (6-mer frequency, TF over GST control)

**Q.** What about the binding signal [2] of the same sequence?
**A.** 1.08 fold enrichment (6-mer frequency, TF over GST control)

**Q.** What about the binding signal [3] of the same sequence?
**A.** 1.14 fold enrichment (6-mer frequency, TF over GST control)

**Q.** And the binding signal [4]?
**A.** 1.01 fold enrichment (6-mer frequency, TF over GST control)

**Q.** And the binding signal [5]?
**A.** 1.04 fold enrichment (6-mer frequency, TF over GST control)

**Q.** What about the binding signal [6] of the same sequence?
**A.** 1.17 fold enrichment (6-mer frequency, TF over GST control)

**Q.** What about the binding signal [7] of the same sequence?
**A.** 1.02 fold enrichment (6-mer frequency, TF over GST control)

**Q.** What about the binding signal [8] of the same sequence?
**A.** 1.07 fold enrichment (6-mer frequency, TF over GST control)

**Q.** What about the binding signal [9] of the same sequence?
**A.** 1.13 fold enrichment (6-mer frequency, TF over GST control)

**Q.** What about the binding signal [10] of the same sequence?
**A.** 1.12 fold enrichment (6-mer frequency, TF over GST control)

**Q.** What about the binding signal [11] of the same sequence?
**A.** 1.1 fold enrichment (6-mer frequency, TF over GST control)

**Q.** What about the binding signal [12] of the same sequence?
**A.** 1.11 fold enrichment (6-mer frequency, TF over GST control)

**Q.** And the binding signal [13]?
**A.** 1.19 fold enrichment (6-mer frequency, TF over GST control)

**Q.** And the binding signal [14]?
**A.** 1.06 fold enrichment (6-mer frequency, TF over GST control)

**Q.** And the binding signal [15]?
**A.** 1.08 fold enrichment (6-mer frequency, TF over GST control)

**Q.** What about the binding signal [16] of the same sequence?
**A.** 1.08 fold enrichment (6-mer frequency, TF over GST control)

**Q.** What about the binding signal [17] of the same sequence?
**A.** 1.38 fold enrichment (6-mer frequency, TF over GST control)

**Q.** What about the binding signal [18] of the same sequence?
**A.** 1.1 fold enrichment (6-mer frequency, TF over GST control)
